Screens: PubChem, National Center for Advancing Translational Sciences (NCATS)
D3 ag: qHTS of D3 Dopamine Receptor Agonist: qHTS | D(3) dopamine receptor (Homo sapiens), P35462 | D3R DiscoveRx beta-arrestin cells, luminescence, 90 min | max activation, % | actives 0.58% (n = 410,000); in the data active = max activation above about 30%
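Agonist-mode cell screen: cells plated at 1500/well and incubated overnight at 37 °C, then exposed to library compounds for 90 min at 37 °C. Detection reagent was added for 30–60 min at room temperature, and luminescence was read.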
a7 integrin act: qHTS for Activators of Integrin-Mediated Alleviation for Muscular Dystrophy; alpha7betagal myoblasts, beta-gal FDG fluorescence, 48 h; Potency, µM (top dose mostly 38.3 µM), hits mostly activators; actives 0.064% (n = 350,000); AID 624291, 2012; also: nearly all actives have a fitted effect of over 60% in size
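alpha7betagal+/- myoblasts (passage 13, 250/well) treated 48 h at 37C with compounds at 1:260 dilution of DMSO stock. Lysed, then beta-galactosidase activity read as FDG fluorescence (ex 480/em 540) after 30 min, with pre-read for autofluorescence.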
DRD3 antagonist: qHTS of D3 Dopamine Receptor Antagonist: qHTS; max response, negative = inhibition, %; actives 2.5% (n = 360,000); D3R cells, DiscoveRx beta-arrestin luminescence, antagonist mode; hits give low values; D(3) dopamine receptor (Homo sapiens), P35462; in the data active = max response below about -50%; inconclusive = no clear call, values can overlap the other calls
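Cells plated overnight at 1500 cells/well, then exposed to library compounds with dopamine controls for 90 minutes at 37 degrees C. DiscoveRx reagent added for 30–60 minutes at room temperature; luminescence read, quantitative HTS format.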
PTHR1 agonist: qHTS for PTHR1 Agonists: Primary Screen; Potency, µM (titrated, usually from 115 µM), hits mostly activators; AID 743266, 2014; actives 0.075% (n = 410,000); HEK293 GP2 PTHR1 cells, GloSensor cAMP luminescence, 1 h; Parathyroid hormone/parathyroid hormone-related peptide receptor (Homo sapiens), Q03431; also: nearly all actives have a fitted effect of over 55% in size
Target sequence (Q03431 whole entry, looked up): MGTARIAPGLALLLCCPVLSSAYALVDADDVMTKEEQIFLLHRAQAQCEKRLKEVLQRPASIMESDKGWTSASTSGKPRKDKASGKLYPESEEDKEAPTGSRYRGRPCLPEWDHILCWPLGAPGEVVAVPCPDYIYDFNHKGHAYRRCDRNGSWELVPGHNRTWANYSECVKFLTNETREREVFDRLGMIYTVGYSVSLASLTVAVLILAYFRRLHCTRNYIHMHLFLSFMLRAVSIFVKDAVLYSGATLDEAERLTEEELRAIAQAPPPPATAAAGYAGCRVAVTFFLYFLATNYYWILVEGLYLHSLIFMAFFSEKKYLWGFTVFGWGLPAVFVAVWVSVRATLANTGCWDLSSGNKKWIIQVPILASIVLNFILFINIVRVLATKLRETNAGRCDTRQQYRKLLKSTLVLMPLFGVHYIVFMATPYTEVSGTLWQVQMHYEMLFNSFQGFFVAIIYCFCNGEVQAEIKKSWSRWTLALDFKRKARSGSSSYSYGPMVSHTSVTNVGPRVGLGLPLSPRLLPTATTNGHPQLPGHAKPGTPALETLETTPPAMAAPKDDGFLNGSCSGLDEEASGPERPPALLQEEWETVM
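HEK-293-derived GP2 cells expressing PTHR1 and a GloSensor cAMP reporter, 3,000/well, plated overnight, given luciferin plus IBMX (each 0.5 mM as added) for 1 h at 37 °C, then compound for 1 h at 37 °C. Luminescence was read after 15 min at room temperature.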
MBNL1 CUG block: qHTS Assay for Inhibitors of MBNL1-poly(CUG) RNA binding | Muscleblind-like protein 1 (Homo sapiens), Q9NR56 | TR-FRET MBNL1-His/biotin-(CUG)12 binding, 665/545 ratio | Potency, µM (highest dose often 57.5 µM), usual class: inhibitors | actives 0.036% (n = 280,000); active = well fitted inhibition curve with a large enough effect in the signal ratio, with a control signal flat, not every such curve was filed as active; inconclusive = small, poorly fitted or top-dose-only effect, or effect the other way, or a change in a side signal; inactive = no such curve, though single readings can be large or run the other way; the % refers to the signal ratio
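His-tagged MBNL1 binding to biotinylated (CUG)12 RNA was measured by TR-FRET using terbium anti-His antibody (0.055 ng/ul final) and streptavidin-XL665 (5 nM final). Compounds were titrated 92 nM to 58 uM; 60 min at room temperature.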
CBFb RUNX1 block: qHTS Assay for Compounds Blocking the Interaction Between CBF-beta and RUNX1 for the Treatment of Acute Myeloid Leukemia. Runt-related transcription factor 1 (Homo sapiens) + Core-binding factor subunit beta …. AlphaScreen CBFb-His/RUNX1-biotin binding, biochemical. Potency, µM (highest dose often 59.8 µM), actives largely listed as inhibitors. 230,000 tested, under 10 active. AID 1477, 2009
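Compounds were screened at multiple concentrations against a preformed CBF-beta(His)/RUNX1(biotin) complex (30 nM of each) for 15 min at room temperature, followed by 90 min with nickel and streptavidin beads and AlphaScreen reading.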
MBNL1 TRFRET: qHTS Assay for Inhibitors of MBNL1-poly(CUG) RNA binding: Initial hit validation from the primary screen; shares compounds with MBNL1 CUG block; TR-FRET MBNL1-His / biotin-(CUG)12 binding, 60 min; Potency, µM (series often up to 57.6 µM), usual class: inhibitors; actives 50% (n = 140)
MBNL1 AlphaScrn: qHTS Assay for Inhibitors of MBNL1-poly(CUG) RNA binding: Initial hit validation in AlphaScreen assay for MBNL1-(CUG)12 binding | shares compounds with MBNL1 CUG block | AlphaScreen MBNL1-His / biotin-(CUG)12 binding | Potency, µM (top dose mostly 57.7 µM), usual class: inhibitors | actives 30% (n = 140) | AID 493205, 2011
Menin-MLL HTRF: qHTS Assay for Inhibitors of MBNL1-poly(CUG) RNA binding: Counterscreen HTRF assay. shares compounds with MBNL1 CUG block. His-Menin/biotin-MLL peptide TR-FRET counterscreen. Potency, µM (highest dose often 57.6 µM), usual class: inhibitors. actives 20% (n = 120)
Numbers stand for hits; 0 = inactive; ? = inconclusive; - = not tested or not shown. Hits are enriched below; roughly 2.8% of the tested compounds scored in any of these assays. Unless noted, calls follow the shape of the dose curve; as a rule, active = well fitted curve in the direction sought with a large enough effect; inconclusive = small, poorly fitted or top-dose-only effect, or another doubt; inactive = no such curve, though single readings can be large; an effect the other way counts as inactive or inconclusive.

SMILES	D3 ag	a7 integrin act	DRD3 antagonist	PTHR1 agonist	MBNL1 CUG block	CBFb RUNX1 block	MBNL1 TRFRET	MBNL1 AlphaScrn	Menin-MLL HTRF
CCN1C(=O)[C@H]2[C@H]3CN=C(SCc4ccc(C)cc4)N3[C@@](Cc3ccccc3)(C(=O)OC)[C@H]2C1=O	0	0	-57	0	-	-	-	-	-
Cc1nn(-c2ccccc2)c2sc(C(=O)n3cccn3)cc12	0	0	?	0	0	0	-	-	-
COC(=O)c1ccc2c(c1)C(=O)/C(=C/c1ccc(C)cc1)O2	0	0	0	0	-	0	-	-	-
COc1ccc(NS(=O)(=O)c2ccc(NC(=S)NC(=O)c3ccc(Br)cc3)cc2)nn1	0	0	-53	0	0	0	-	-	-
COc1cccc(/C=N/Nc2nccnc2Cl)c1O	0	0	0	0	?	?	?	3.7µM	0
CCCC(c1nnnn1CCc1ccccc1)N1CCN(C(=O)c2ccco2)CC1 (stereo not drawn)	0	0	-51.0	0	0	0	-	-	-
Cc1ccc2nc(-c3ccccc3)cc(C(=O)N3CCN(S(=O)(=O)c4c(C)noc4C)CC3)c2c1	0	0	0	0	-	-	-	-	-
Cc1ccccc1C(=O)NC1CCN(Cc2nnnn2C2CCCC2)CC1	0	0	?	0	0	0	-	-	-
Cc1ccc(/C=C/C(=O)NC2CCCCCCC2)o1	0	0	-61.3	0	0	0	-	-	-
CCn1c2ccccc2c2cc(NC(=O)COC(=O)c3cc(OC)c(OC)cc3OC)ccc21	54.2	0	0	0	0	0	-	-	-
O=C(NCCc1ccccc1)C1CCCN(S(=O)(=O)c2cnc[nH]2)C1 (stereo not drawn)	0	0	0	0	0	0	-	-	-
CN1CCC(=C2c3ccccc3C=Cc3ccccc32)CC1	-	-	-115	0	0	0	-	-	-
C/C1=C2/[N-]C(C(CC(N)=O)[C@@]2(C)CCC(=O)NCC(C)OP(=O)([O-])O[C@H]2[C@@H](O)[C@@H](n3cnc4cc(C)c(C)cc43)O[C@@H]2CO)[C@]2(C)N=C(/C(C)=C3N=C(/C=C4N=C1C(CCC(N)=O)C\4(C)C)[C@@H](CCC(N)=O)[C@]\3(C)CC(N)=O)[C@@H](CCC(N)=O)[C@]2(C)CC(N)=O.CC(=O)O.[Co] (stereo partly drawn)	-	-	-	-	-	-	8.2µM	2.6µM	-
O=C(CN(C1CCCCC1)C1CCCCC1)N1CCc2ccccc2C1	0	0	0	0	0	0	-	-	-
O=C(O)CC1S/C(=N/N=C/c2ccc(-c3ccc(Cl)cc3[N+](=O)[O-])o2)NC1=O (stereo not drawn)	0	0	-77	0	?	0	-	-	-
CC(=O)Oc1ccccc1Cn1c(C)c(C(=O)NCCC#N)sc1=O	0	-	0	0	-	-	-	-	-
CC(C)(CN1CCCC1)NS(=O)(=O)c1ccc(Cl)cc1	0	0	0	0	0	-	-	-	-
COc1ccc(Br)cc1C1C2C=CCCC2(C)C(=O)N1Cc1ccccc1 (stereo not drawn)	-	-	-	-	-	0	-	-	-
COc1ccc(C)cc1S(=O)(=O)Nc1ccc(F)c(Cl)c1	0	0	0	0	25µM	0	0	0	0
O=C1N(c2ccc(Cl)c(Cl)c2)CN(Cc2ccccc2)CN1n1cnnc1	0	?	0	0	13µM	0	16µM	0	?
COC(=O)[C@]1(Cc2ccccc2)N[C@H](c2ccc(SC3CCCCC3)c(OC)c2)[C@@H]2C(=O)N(C)C(=O)[C@@H]21	0	0	?	0	-	-	-	-	-
CSc1ccc(C(=S)N2CCCCCC2)cc1	0	0	0	0	0	-	-	-	-
COc1ccccc1NC(=O)Nc1ccnn1Cc1cccs1	0	0	0	0	4µM	0	1.3µM	0.65µM	10µM
COc1ccc(NC(=O)NC2COc3ccccc3C2)cc1Cl (stereo not drawn)	0	-	-	0	-	-	-	-	-
CCN(CC)C(=O)c1[nH]cnc1C(=O)NCc1ccccc1	0	0	-54.0	0	-	-	-	-	-
SMILES	D3 ag	a7 integrin act	DRD3 antagonist	PTHR1 agonist	MBNL1 CUG block	CBFb RUNX1 block	MBNL1 TRFRET	MBNL1 AlphaScrn	Menin-MLL HTRF
CCc1cccc(C)c1NC(=O)c1ccc2c(c1)CCN2S(=O)(=O)CC	0	-	-	0	-	-	-	-	-
CC(C)C(NC(=O)c1ccccc1)C(=O)N/N=C\c1ccco1 (stereo not drawn)	0	0	0	0	?	0	-	-	-
CO[C@@H]1CN(C)C(=O)c2cc(NC(=O)NC3CCCCC3)ccc2OC[C@@H](C)N(CCc2ccccc2)C[C@H]1C	0	-	0	0	-	-	-	-	-
O=C(NCCCN1CCCC1)Nc1ccc(F)cc1	0	0	0	0	0	-	-	-	-
O=C(COc1ccccc1Cl)Nc1cc(-c2ccccc2F)nn1-c1ccccc1	0	-	-	0	-	-	-	-	-
CCn1c(SCC(=O)NC2CCCC2)nnc1-c1cccnc1	0	0	0	0	0	-	-	-	-
O=C(O)CCNC(=O)c1ccc(NC(=O)Cc2ccc(Cl)cc2)cc1	0	0	0	0	0	0	-	-	-
CC(C)NC(=O)C1(C)CSCC(=O)N1C1CC1 (stereo not drawn)	0	-	0	0	-	-	-	-	-
Nc1nc2c(s1)CCCCCCCCCC2	0	0	0	0	0	0	-	-	-
C=CCOC(=O)/C(=C\C=C\c1ccccc1)NC(=O)c1ccccc1	0	0	0	0	?	0	-	-	-
CCCn1nnnc1NCc1ccccc1Cl	0	0	0	0	0	-	-	-	-
CCC(=O)OCC(=O)[C@@]1(OC(=O)CC)[C@H](C)C[C@H]2[C@H]3[C@H]([C@@H](O)C[C@@]21C)[C@@]1(C)C=CC(=O)C=C1C[C@H]3Cl	0	-	-	-	-	-	-	-	-
c1ccc(N2CCN(Cc3nc4ccccc4[nH]3)CC2)nc1	0	0	0	0	0	0	-	-	-
O=C(NC1CCCCC1)N1CCC(c2nc3ccccc3[nH]2)CC1	0	0	0	0	0	0	-	-	-
